Screening data deposited in PubChem BioAssay by National Center for Advancing Translational Sciences (NCATS).
Rows were chosen to be rich in hits. Some 9.5% of all compounds tested hit in one or more screens of this group.
Tau fluor counter: counter-screen for tau fibril formation inhibitors. tau K18 P301L Alexa594 fluorescence, heparin fibrillization. Potency, µM (top dose mostly 57.7 µM), inactives show at the highest dose activity change, negative = decrease. 280,000 tested, 0.93% active; note: nearly all actives have a fitted effect of over 55% in size
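Human K18 P301L tau (15 uM unlabeled plus 0.24 uM Alexa 594-labeled, final) in 100 mM sodium acetate pH 7 was mixed with compound and 20 uM heparin and incubated 6 hr at 37 C.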
ALDH1A1 block: inhibitors of human aldehyde dehydrogenase 1A1. P00352. 220,000 tested, 7.3% active. Potency, µM (titrated, usually from 75.3 µM), for inactives: top-dose activity, negative = inhibition, actives largely listed as inhibitors. Purified ALDH1A1, NADH fluorescence, propionaldehyde substrate; active = well fitted inhibition curve with a large enough effect, not every such curve was filed as active; inconclusive = small, poorly fitted or top-dose-only effect, or another doubt; inactive = no such curve, though single readings can be large or run the other way;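 note: plate controls were no enzyme wells and a reference inhibitor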
NPSR antagonist: blocks cAMP signaling of the human neuropeptide S receptor | CHO-NPSR cells, cAMP TR-FRET, antagonist mode | Q6W5P4 | 220,000 tested, 1% active | Potency, µM (series often up to 38.3 µM), for the others: top-dose activity change, negative = inhibition, most hits filed as inhibitors; note: nearly all actives have a fitted effect of over 50% in size
Target sequence (Q6W5P4 whole entry, looked up): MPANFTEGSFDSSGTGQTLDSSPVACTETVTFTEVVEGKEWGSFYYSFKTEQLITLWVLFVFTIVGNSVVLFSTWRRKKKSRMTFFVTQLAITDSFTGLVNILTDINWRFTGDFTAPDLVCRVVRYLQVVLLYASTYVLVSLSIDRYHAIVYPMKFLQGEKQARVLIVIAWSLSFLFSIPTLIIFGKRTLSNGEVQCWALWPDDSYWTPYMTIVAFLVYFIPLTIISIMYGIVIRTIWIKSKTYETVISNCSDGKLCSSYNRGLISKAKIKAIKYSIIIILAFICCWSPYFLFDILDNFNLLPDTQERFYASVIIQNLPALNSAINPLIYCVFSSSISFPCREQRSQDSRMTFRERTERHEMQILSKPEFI
HPGD inh: blocks human HPGD enzyme activity; 150,000 tested, 4.3% active; Potency, µM, for the others: top-dose activity change, negative = inhibition, actives largely listed as inhibitors; purified HPGD, NADH fluorescence kinetic, PGE2 substrate; P15428; AID 894; active = well fitted inhibition curve with a large enough effect, not every such curve was filed as active; inconclusive = small, poorly fitted or top-dose-only effect, or another doubt; inactive = no such curve, though single readings can be large or run the other way
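NADH formation kinetics: reaction with 30 uM PGE2 and 1 mM NAD+ (final), 20 nM enzyme, Tris-HCl pH 8 with Tween 20, after 15 min compound preincubation at room temperature. Fluorescence change, last versus first of five reads.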
Tau fibril ThT: inhibitors of human tau fibril formation, thioflavin T binding. 270,000 tested, 2.1% active. Potency, µM (titrated, usually from 57.4 µM), without a hit: top-dose activity, negative = inhibition, hits mostly inhibitors. AID 1460. recombinant tau K18 P301L (four-repeat tau fragment), heparin-induced fibrillization, ThT fluorescence. P10636; note: nearly all actives have a fitted effect of over 55% in size
Target sequence (P10636 561-689 P618L limits assumed): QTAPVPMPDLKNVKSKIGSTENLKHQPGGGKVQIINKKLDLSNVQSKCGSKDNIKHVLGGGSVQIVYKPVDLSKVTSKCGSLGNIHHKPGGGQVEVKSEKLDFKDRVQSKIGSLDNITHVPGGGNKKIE
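Heparin-induced (20 uM) aggregation of recombinant human K18 P301L tau, 15 uM unlabeled with 0.24 uM labeled, pH 7 acetate buffer, 6 hr at 37 C with compound. Fibrils quantified by 30 uM ThT fluorescence after 1 hr ambient incubation.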
Tau FP inhib: tau fibrillization inhibition (FP); AID 1468; K18 P301L tau heparin fibrillization, Alexa594 FP, 6 h; Potency, µM (top dose mostly 57.7 µM), inactives show top-dose activity, negative = inhibition, hits mostly inhibitors; 280,000 tested, 0.39% active; note: nearly all actives have a fitted effect of over 55% in size
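Steps: dispense K18 P301L tau (15 uM plus 0.24 uM Alexa 594 tracer, final) in pH 7 sodium acetate; add compound; add heparin (20 uM final); incubate 6 hr, 37 C; add ThT (30 uM final); after 1 hr ambient, read FP.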
* = called active by the depositor; ? = inconclusive; nt = not tested or not shown; [ ] = another dose, or the depositor's remark. Unless noted, calls come from the whole dose curve; as a rule, active = well fitted curve in the direction sought with a large enough effect; inconclusive = small, poorly fitted or top-dose-only effect, or another doubt; inactive = no such curve, though single readings can be large; an effect the other way counts as inactive or inconclusive. Unless noted, % is set by controls: 0 for no effect and ±100 for the full control effect; potency is the fitted concentration of half-maximal effect.

SMILES | Tau fluor counter | ALDH1A1 block | NPSR antagonist | HPGD inh | Tau fibril ThT | Tau FP inhib
C/C(=C\C(=O)Nc1nccs1)c1ccccc1 | -10% | -5% | -20%[46.1 µM] | 16µM* | -20% | 8%
Cn1c(=O)c2c(nc(CN3CCN(CCO)CC3)n2Cc2cccc3ccccc23)n(C)c1=O | -9% | 4.5µM* | -6%[46.1 µM] | -2% | -10% | 0%
CC(=O)Oc1c(S(=O)(=O)c2ccc(C)cc2)c(C)nn1-c1ccccc1 | -7% | ? | -10%[46.1 µM] | ? | -7% | 0%
Cc1ccc(S(=O)(=O)N2CCCC2)cc1S(=O)(=O)N1CCCC1 | -11% | 18µM* | -1%[46.1 µM] | -11% | -14% | -9%
COc1ccc(CCN2C(=O)C3C4CCC(C4=C(C)C)C3C2=O)cc1OC (stereo not drawn) | -14% | 13µM* | 7% | -7% | -8% | 10%
O=S(=O)(Nc1ccc2c(c1)OCO2)c1cccs1 | -3% | 5% | -15%[46.1 µM] | -30% | -5% | 7%
O=C(CN1CCCC1)Nc1ccc(F)cc1 | -4%[2.34 µM] | 25µM* | -9% | nt | -11% | 3%[2.34 µM]
O=C1CN(C(=O)/C=C/c2cccc(Cl)c2)c2ccccc2N1 | -26% | -4% | -18% | nt | -6% | 2%
Cc1cccc(NC2=C(NCCO)C(=O)c3ccccc3C2=O)c1 | ? | 25µM* | -36% | -6% | 25µM* | ?
CCN1C(=O)[C@H]2[C@H]3[C@H](O)[C@H](O)C/C(=N/OC[C@@H](C)[C@H](OCc4ccccc4)C(C)C)[C@@H]3CC[C@@H]2C1=O | -3%[11.6 µM] | -1%[13.5 µM] | nt | nt | -2%[11.5 µM] | 4%[11.6 µM]
O=C1N=c2ccccc2=C1c1sc(=S)n(-c2ccc(O)cc2)c1O | ? | -1% | -8% | nt | ? | -4%
O=C(Nc1nnc(S(=O)(=O)N2CCc3ccccc32)s1)c1cccc(Cl)c1 | -3% | nt | nt | nt | ? | -1%
c1ccc(CSc2nnnn2-c2cccc3ccccc23)nc1 | -15% | 20µM* | 5%[46.1 µM] | -4% | -6% | 2%
Cc1cc(C)c2c(=O)n(CC(=O)N3CCC(N4CCCCC4)CC3)sc2n1 | ? | 13µM* | -14%[46.1 µM] | 13µM* | 25µM* | 25µM*
CC(C)NS(=O)(=O)c1ccc(NC(=S)NC(=O)c2cccc([N+](=O)[O-])c2)cc1 | 12% | 8.9µM* | -12% | ? | 9% | 0%
CCOC(=O)c1cnc(SC2CCc3ccccc3C2=O)nc1N (stereo not drawn) | ? | 32µM* | -7%[46.1 µM] | 28µM* | 28µM* | ?
COc1ccc(-n2nnnc2SCC(=O)Nc2ccccc2N2CCOCC2)cc1OC | -17% | 4% | 58% | nt | 10µM* | -80%
CC(=O)OCC1OC(C#Cc2ccc(Br)cc2)C=CC1OC(C)=O (stereo not drawn) | -2%[11.6 µM] | -5%[13.5 µM] | nt | nt | -17%[11.5 µM] | -8%[11.6 µM]
Cc1c(Cl)cccc1NC(=O)CNc1ccccc1F | -14% | 10µM* | 4%[46.1 µM] | nt | -1% | 7%
CCCCn1c(=O)c(-c2ccccc2)c(O)c2ccccc21 | 3% | ? | -16%[46.1 µM] | -9% | 2% | 2%
O=C(Cn1cc(/C=C\[N+](=O)[O-])c2ccccc21)Nc1ccccc1 | -23% | nt | 13µM* | nt | nt | -5%
COc1ccc(/C=C/C(=O)Nc2ccc(Cl)c(Cl)c2)cc1OC | 10µM*[quencher] | nt | nt | nt | ? | 14µM*
COc1ccc(/C=N/NC(=O)c2nn(-c3ccc(Cl)cc3)c(=O)c3c(N)scc23)cc1 | ? | 6.3µM* | -20%[46.1 µM] | 11µM* | 10µM* | ?
CCOc1ccc2nc(SCC(=O)c3cccs3)sc2c1 | -21% | 13µM* | -25%[46.1 µM] | 5µM* | ? | -10%
COc1cc(C2NC(=S)NC(c3ccccc3)=C2C(C)=O)cc(Cl)c1OCC(=O)O (stereo not drawn) | 0% | ? | -11%[46.1 µM] | -20% | -4% | 1%
SMILES | Tau fluor counter | ALDH1A1 block | NPSR antagonist | HPGD inh | Tau fibril ThT | Tau FP inhib
COC(=O)C1CCN(C2CC(=O)N(c3cc(C)cc(C)c3)C2=O)CC1 (stereo not drawn) | 3% | -18% | 17% | nt | 3% | 5%
Cc1nn(C)cc1/C=C(/C#N)C(N)=O | -5% | 0% | 12% | -7% | -4% | 7%
COc1ccc(-n2c(SCC(=O)NCCC(C)C)nc3ccsc3c2=O)cc1 | -13% | 20µM* | -16%[46.1 µM] | ? | -5% | -4%
COc1ccc(C/C(N)=N/OC(=O)C(c2ccccc2)c2ccccc2)cc1OC | 9% | 6.3µM* | -14%[46.1 µM] | nt | 11% | -1%
CC1(C)Cc2ccccc2C2=NNC(=O)C2=N1 | -12% | 2% | -21% | nt | 16µM* | ?
CCCCC(=O)N/N=C/c1ccc(N2CCOCC2)c([N+](=O)[O-])c1 | 3% | 11µM* | 0% | 3% | ? | 3%
Cc1cccc(C)c1NC(=O)C1CCCN1S(=O)(=O)c1ccccc1 (stereo not drawn) | 2% | nt | nt | nt | 7% | 4%
COc1ccc(NC(=O)c2cc(-c3ccccc3)oc2C)cc1 | -17% | ? | 3% | 22µM* | ? | -15%
CC1=CC2=C(OC1N(C)C)c1cccc3cccc(c13)C2=O (stereo not drawn) | -29% | 2.2µM* | ? | -12% | 20µM* | ?
CC(C)CCN1C(=O)CC(NNC(=O)c2ccc(S(=O)(=O)N3CCCC3)cc2)C1=O (stereo not drawn) | -19% | 13µM* | -11% | nt | -18% | -2%
N#CC(=C1CCCC1)c1nc(-c2ccccc2O)cs1 | ? | 25µM* | ? | ? | ? | 4%
COc1ccc(N2C(=O)C3CCCN3C2c2cccc(F)c2)cc1Cl (stereo not drawn) | -22% | 1% | -14%[46.1 µM] | nt | -6% | -11%
Cc1ccc(C(C)C)c(OCC(=O)Nc2ccc(Cl)cn2)c1 | -10% | 8% | ? | -7% | -21% | -7%
COc1ccc(NC(=O)COC(=O)c2ccc(S(=O)(=O)N(C)c3ccccc3OC)cc2)cc1OC | ? | 2% | -1% | nt | -10% | 12%
O=C(COc1ccc(Br)cc1CNCCCN1CCOCC1)Nc1ccccc1 | 1% | -3% | 0% | -5% | -3% | 2%
O=C(COC(=O)C1CC(=O)N(Cc2ccco2)C1)c1ccc(OC(=O)c2ccco2)cc1 (stereo not drawn) | -2% | 1.6µM* | -19%[46.1 µM] | 18µM* | 0% | 4%
O=C1C=CC(=O)N1CCNc1ncc(C(F)(F)F)cc1Cl | 5% | 0.63µM* | -30% | nt | 5% | -5%
CC(=O)Nc1ccc(NS(=O)(=O)c2ccc(C)cc2)c([N+](=O)[O-])c1 | -24% | 3% | -5% | nt | ? | 4%
CCS(=O)(=O)Nc1ccc(Cc2ccncc2)cc1 | 4% | -14% | -9%[46.1 µM] | 1.3µM* | ? | 1%
COc1ccc(N2C(=O)CC(NNc3nc4ccccc4s3)C2=O)cc1 (stereo not drawn) | -26% | nt | -11% | nt | ? | -15%
O=C(c1cccc(F)c1)N1CCC[C@@]2(CCN(c3ccncc3)C2)C1 | nt | 3% | nt | -6% | nt | nt
CC(C)(C)OC(=O)CNC(=O)c1[nH]cnc1C(=O)Nc1ccc(Cl)cc1 | ? | nt | 1% | nt | ? | 25µM*
CCNc1nc(NCC)nc(N(n2cnnc2)S(=O)(=O)c2ccc(C)cc2)n1 | 3% | ? | 7% | -5% | 2% | 10%
